Source: the supplement of paper PMC10849652
Targets with a hit are over-represented here; the source holds about 7,900 in all. About 0.6% of all pairs of compound and target were hits.

Tests used:
Assay in all cases: log2 fold change, soluble protein after heating vs DMSO (PISA); higher = thermal stabilisation; K562 cells, 10 uM, 30 min; active = over 0.2 and 3.5 SD of the protein, either way, in both replicates (recomputed)
[1] = compound: C1=CC=C(C=C1)[C@H](COC2=CC3=C(C=C2)NC(=O)N3)NC(=O)C4=CC=CN(C4=O)CC5=CC(=C(C=C5)F)F
How it was run: (§1)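 K562 cells (2×10^6 cells/mL) were treated with 10 μM compound for 30 min, and aliquots were heated for 3 min over 48°C-58°C. Pooled aliquots were extracted in PBS with 0.5% NP-40 at 4°C, and the supernatant after 21,000xg for 90 min was measured by TMTpro 16plex LC-MS/MS with channel sums equalised. Reported thermal stability, relative to control samples and from duplicates, is a log2 fold change.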

[2] = compound: CC1=C(SC2=C1C(=N[C@H](C3=NN=C(N32)C)CC(=O)N)C4=CC=C(C=C4)Cl)C
How it was run: as §1

[3] = compound: CC1=C2C(=CC=C1)N=C(N(C2=O)C3=CC=CC=C3C)CN4C=NC5=C(N=CN=C54)N
How it was run: as §1

[4] = compound: Cc1sc2c(c1C)C(c1ccc(Cl)cc1)=N[C@@H](CC(=O)OC(C)(C)C)c1nnc(C)n1-2
How it was run: as §1

[5] = compound: c1ccc([C@@H]2C[C@H]2NC2CCNCC2)cc1
How it was run: as §1

Measured: log2 fold change

EIF4A1 (UniProt P60842)
Chain of UniProt P60842 (P60842 whole entry, looked up): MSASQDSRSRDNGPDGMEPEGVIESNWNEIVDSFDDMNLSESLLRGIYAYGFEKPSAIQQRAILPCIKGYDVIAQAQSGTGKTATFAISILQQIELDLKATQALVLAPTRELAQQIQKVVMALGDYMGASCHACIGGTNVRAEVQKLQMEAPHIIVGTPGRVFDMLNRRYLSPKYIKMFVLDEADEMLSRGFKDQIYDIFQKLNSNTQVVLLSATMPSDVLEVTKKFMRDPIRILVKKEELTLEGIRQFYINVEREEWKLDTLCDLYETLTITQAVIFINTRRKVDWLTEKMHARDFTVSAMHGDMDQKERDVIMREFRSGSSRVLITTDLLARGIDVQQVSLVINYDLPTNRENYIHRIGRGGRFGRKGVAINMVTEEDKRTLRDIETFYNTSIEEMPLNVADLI
inactive: [1] -0.043 | [2] 0.096 | [3] 0.05 | [4] -0.005 | [5] -0.042

DPYSL2 (UniProt Q16555)
inactive: [1] -0.012 | [2] 0.072 | [3] 0.093 | [4] 0.01 | [5] 0.014

DCAF6 isoform 3 (UniProt Q58WW2)
inactive: [1] 0.04 | [2] -0.017 | [3] 0.003 | [4] 0.032 | [5] 0.027

FAM241A (UniProt Q8N8J7)
inactive: [1] -0.046 | [2] 0.034 | [3] 0.041 | [4] 0 | [5] 0.008

DNTTIP2 (UniProt Q5QJE6)
Chain of UniProt Q5QJE6 (Q5QJE6 whole entry, looked up): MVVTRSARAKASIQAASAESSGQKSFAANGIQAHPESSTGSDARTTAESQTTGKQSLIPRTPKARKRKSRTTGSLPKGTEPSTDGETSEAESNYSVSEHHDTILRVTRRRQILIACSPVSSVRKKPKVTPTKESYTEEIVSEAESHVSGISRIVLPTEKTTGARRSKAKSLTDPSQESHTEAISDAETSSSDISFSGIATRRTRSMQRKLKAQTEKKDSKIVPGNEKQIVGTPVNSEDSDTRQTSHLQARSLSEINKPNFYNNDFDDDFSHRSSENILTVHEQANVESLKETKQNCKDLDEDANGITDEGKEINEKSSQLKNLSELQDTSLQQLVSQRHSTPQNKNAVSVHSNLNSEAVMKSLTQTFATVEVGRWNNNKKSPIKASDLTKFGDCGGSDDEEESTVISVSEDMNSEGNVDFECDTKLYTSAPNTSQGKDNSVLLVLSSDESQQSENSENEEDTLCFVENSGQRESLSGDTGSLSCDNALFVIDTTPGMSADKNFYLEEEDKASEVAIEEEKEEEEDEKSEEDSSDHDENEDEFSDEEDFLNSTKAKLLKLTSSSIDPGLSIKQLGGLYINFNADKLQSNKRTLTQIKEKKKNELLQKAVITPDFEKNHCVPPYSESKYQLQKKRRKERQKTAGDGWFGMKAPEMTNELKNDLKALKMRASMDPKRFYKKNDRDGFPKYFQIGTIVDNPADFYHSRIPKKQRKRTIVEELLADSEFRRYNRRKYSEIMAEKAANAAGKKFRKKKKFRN
inactive: [1] -0.068 | [2] -0.117 | [3] -0.021 | [4] 0.087 | [5] 0.132

ELOC (UniProt Q15369)
inactive: [1] 0.024 | [2] 0.151 | [3] 0.132 | [4] -0.066 | [5] -0.07

DENND10 (UniProt Q8TCE6)
Chain of UniProt Q8TCE6 (Q8TCE6 whole entry, looked up): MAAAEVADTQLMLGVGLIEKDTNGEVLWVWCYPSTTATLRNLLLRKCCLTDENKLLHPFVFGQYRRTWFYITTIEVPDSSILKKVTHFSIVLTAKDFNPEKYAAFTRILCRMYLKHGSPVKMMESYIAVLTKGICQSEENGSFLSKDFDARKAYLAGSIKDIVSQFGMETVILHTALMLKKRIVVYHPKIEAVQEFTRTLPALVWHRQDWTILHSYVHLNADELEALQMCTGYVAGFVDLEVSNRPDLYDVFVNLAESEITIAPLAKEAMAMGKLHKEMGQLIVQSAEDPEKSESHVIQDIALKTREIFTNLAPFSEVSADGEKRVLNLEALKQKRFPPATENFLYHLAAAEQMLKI
inactive: [1] 0.035 | [2] 0.083 | [3] 0.103 | [4] 0.057 | [5] -0.008

CTSA (UniProt P10619)
inactive: [1] 0.004 | [2] -0.063 | [3] -0.034 | [4] -0.018 | [5] 0.03

FAM50A (UniProt Q14320)
inactive: [1] -0.026 | [2] 0.032 | [3] 0.033 | [4] -0.025 | [5] 0.007

EXOSC10 (UniProt Q01780)
inactive: [1] 0.162 | [2] 0.184 | [3] 0.284 | [4] 0.03 | [5] -0.041

DHCR24 (UniProt Q15392)
Chain of UniProt Q15392 (Q15392 whole entry, looked up): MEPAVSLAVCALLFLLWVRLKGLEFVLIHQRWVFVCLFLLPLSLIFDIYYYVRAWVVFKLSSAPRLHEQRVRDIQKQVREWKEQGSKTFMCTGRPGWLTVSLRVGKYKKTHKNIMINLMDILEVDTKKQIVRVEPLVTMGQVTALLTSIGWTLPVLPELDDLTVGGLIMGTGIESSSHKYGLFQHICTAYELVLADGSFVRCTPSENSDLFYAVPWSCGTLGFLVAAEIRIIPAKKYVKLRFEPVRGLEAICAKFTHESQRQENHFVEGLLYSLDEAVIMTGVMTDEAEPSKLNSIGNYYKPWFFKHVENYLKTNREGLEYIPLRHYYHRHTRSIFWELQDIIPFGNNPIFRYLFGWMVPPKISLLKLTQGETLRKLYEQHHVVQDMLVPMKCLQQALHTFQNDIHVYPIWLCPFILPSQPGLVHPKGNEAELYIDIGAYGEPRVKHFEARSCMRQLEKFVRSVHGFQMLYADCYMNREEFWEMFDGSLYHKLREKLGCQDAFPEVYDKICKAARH
inactive: [1] 0.099 | [2] -0.035 | [3] 0.14 | [4] 0.036 | [5] -0.012

EXOC2 (UniProt Q96KP1)
inactive: [1] -0.054 | [2] 0.025 | [3] 0.03 | [4] 0.033 | [5] 0.011

DNAJC1 (UniProt Q96KC8)
inactive: [1] -0.024 | [2] 0.054 | [3] 0.08 | [4] -0.015 | [5] 0.052

FAM177A1 isoform 2 (UniProt Q8N128)
inactive: [1] -0.073 | [2] 0.047 | [3] 0.17 | [4] -0.002 | [5] 0.028

DTNBP1 (UniProt Q96EV8)
Chain of UniProt Q96EV8 (Q96EV8 whole entry, looked up): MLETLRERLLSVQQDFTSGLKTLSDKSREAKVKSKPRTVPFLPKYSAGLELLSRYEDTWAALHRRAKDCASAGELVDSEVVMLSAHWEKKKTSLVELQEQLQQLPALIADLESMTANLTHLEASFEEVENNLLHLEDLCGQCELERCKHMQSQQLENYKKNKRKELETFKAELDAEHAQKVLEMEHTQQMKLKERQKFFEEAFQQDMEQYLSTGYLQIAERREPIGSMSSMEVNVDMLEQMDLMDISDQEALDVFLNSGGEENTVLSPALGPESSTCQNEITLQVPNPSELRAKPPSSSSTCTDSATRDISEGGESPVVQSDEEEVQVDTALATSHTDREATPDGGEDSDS
inactive: [1] -0.033 | [2] 0.031 | [3] 0.02 | [4] 0.001 | [5] 0.013

DAB2 (UniProt P98082)
Chain of UniProt P98082 (P98082 whole entry, looked up): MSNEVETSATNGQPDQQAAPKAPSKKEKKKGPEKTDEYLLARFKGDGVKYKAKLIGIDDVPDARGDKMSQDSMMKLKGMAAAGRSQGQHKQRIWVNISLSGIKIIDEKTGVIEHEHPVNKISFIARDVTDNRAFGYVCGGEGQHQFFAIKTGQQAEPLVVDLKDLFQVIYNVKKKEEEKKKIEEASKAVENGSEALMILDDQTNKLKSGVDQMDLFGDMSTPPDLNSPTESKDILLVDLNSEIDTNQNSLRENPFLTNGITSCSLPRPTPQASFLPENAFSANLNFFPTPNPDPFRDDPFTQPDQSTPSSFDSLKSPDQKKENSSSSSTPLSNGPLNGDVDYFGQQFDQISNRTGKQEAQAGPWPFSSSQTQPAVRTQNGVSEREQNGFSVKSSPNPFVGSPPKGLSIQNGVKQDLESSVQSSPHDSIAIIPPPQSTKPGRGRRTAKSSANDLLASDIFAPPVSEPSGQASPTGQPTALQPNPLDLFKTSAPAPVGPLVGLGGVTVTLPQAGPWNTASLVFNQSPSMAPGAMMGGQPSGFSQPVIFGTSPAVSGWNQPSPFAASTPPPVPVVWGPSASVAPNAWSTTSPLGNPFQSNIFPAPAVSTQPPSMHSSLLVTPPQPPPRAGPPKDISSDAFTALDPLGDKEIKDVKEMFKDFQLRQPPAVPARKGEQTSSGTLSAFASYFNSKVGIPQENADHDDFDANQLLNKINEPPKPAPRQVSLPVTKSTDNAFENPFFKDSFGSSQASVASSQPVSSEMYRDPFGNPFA
inactive: [1] -0.039 | [2] 0.051 | [3] 0.1 | [4] 0.121 | [5] 0.094

EBNA1BP2 (UniProt Q99848)
inactive: [1] 0.118 | [2] -0.378 | [3] -0.269 | [4] 0.306 | [5] -0.045

EOGT (UniProt Q5NDL2)
inactive: [1] 0.013 | [2] -0.074 | [3] 0.056 | [4] -0.032 | [5] 0.077

EED, A0A5F9ZI63
inactive: [1] 0.002 | [2] 0.011 | [3] 0.03 | [4] -0.029 | [5] -0.006

DHX16 (UniProt O60231)
Chain of UniProt O60231 (O60231 whole entry, looked up): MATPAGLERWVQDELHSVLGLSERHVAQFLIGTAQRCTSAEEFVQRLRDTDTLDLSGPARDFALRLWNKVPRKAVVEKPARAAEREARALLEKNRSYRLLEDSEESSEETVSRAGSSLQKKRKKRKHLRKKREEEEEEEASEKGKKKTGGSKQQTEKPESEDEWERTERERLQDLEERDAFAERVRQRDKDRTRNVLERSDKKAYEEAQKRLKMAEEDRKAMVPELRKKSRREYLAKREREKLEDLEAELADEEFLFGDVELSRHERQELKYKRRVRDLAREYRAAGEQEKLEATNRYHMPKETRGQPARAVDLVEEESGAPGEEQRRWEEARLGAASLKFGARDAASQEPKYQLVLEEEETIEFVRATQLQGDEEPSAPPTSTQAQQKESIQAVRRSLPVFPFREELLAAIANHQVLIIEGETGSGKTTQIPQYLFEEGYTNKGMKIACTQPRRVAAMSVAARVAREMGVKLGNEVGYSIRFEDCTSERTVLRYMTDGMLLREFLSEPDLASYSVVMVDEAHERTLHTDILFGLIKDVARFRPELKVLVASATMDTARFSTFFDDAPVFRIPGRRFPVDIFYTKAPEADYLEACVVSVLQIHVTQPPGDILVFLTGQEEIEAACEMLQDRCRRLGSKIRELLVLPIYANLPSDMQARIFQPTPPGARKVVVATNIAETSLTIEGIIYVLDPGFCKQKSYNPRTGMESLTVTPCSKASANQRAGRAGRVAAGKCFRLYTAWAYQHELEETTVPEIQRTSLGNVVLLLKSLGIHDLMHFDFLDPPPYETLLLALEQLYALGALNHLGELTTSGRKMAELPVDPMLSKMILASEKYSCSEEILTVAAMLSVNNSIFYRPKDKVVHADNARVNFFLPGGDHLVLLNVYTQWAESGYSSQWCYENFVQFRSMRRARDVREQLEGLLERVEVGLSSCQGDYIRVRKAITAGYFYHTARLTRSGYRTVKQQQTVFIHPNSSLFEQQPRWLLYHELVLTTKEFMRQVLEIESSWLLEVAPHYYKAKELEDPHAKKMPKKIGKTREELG
inactive: [1] -0.024 | [2] 0.007 | [3] 0.059 | [4] -0.003 | [5] 0.017

DBNL isoform 3 (UniProt Q9UJU6)
Chain of UniProt Q9UJU6 (Q9UJU6 whole entry, looked up): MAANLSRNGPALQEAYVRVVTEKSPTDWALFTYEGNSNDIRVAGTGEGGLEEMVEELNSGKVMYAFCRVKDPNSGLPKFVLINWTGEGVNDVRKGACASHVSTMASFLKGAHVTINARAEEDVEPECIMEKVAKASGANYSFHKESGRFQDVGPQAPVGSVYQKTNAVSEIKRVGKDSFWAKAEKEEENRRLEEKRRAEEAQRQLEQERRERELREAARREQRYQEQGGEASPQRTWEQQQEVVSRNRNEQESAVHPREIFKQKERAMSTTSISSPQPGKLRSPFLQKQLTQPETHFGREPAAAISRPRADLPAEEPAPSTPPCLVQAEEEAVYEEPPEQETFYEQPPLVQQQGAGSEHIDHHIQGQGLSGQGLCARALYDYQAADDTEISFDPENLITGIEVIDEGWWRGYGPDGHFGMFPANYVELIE
inactive: [1] -0.096 | [2] 0.002 | [3] 0.045 | [4] 0.029 | [5] 0.01

DNAAF2 (UniProt Q9NVR5)
inactive: [1] 0.039 | [2] 0.02 | [3] -0.013 | [4] -0.003 | [5] 0.002

CUX1 isoform 3 (UniProt P39880)
inactive: [1] 0 | [2] 0.025 | [3] 0.034 | [4] -0.009 | [5] 0.016

EGLN1 (UniProt Q9GZT9)
inactive: [1] 0.055 | [2] 0.06 | [3] 0.013 | [4] 0.008 | [5] 0.019

ELOVL5 isoform 2 (UniProt Q9NYP7)
Chain of UniProt Q9NYP7 (Q9NYP7 whole entry, looked up): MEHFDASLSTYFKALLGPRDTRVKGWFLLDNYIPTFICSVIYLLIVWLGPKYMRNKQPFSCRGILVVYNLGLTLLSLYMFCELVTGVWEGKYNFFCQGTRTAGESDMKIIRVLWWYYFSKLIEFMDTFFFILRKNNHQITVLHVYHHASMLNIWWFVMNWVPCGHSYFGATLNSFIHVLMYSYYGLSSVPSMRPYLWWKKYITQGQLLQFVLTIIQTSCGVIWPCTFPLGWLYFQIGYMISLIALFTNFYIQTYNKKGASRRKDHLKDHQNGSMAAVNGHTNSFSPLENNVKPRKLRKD
inactive: [1] -0.056 | [2] 0.021 | [3] 0.016 | [4] -0.074 | [5] 0.033

DIAPH1 (UniProt O60610)
inactive: [1] -0.073 | [2] -0.027 | [3] 0.026 | [4] 0.049 | [5] -0.018
